From PubChem BioAssay
HCV inh: HCV inhibition; Huh7.5.1 HCVcc-Cre infection, luciferase reporter, 44 h; Potency, µM (top dose mostly 41.8 µM), for inactives: at the highest dose activity change, negative = inhibition, usual class: inhibitors; 340,000 compounds, 3.4% hits
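A cell-based infection assay in which seeded cells (1,000 per well) receive test compound after 4 h, are inoculated with HCVcc-Cre at approximately 0.5 moi, and are incubated 44 h before luminescence detection.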
AMA1 RON2 block: inhibitors of Plasmodium falciparum AMA1-RON2 interaction | AlphaScreen AMA1-biotinylated RON2 peptide binding | Potency, µM (highest dose often 58.2 µM), for the others: at the top dose activity change, negative = inhibition, actives largely listed as inhibitors | 360,000 compounds, 0.2% hits | AID 720542;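 also: 0% = vehicle wells and -100% = peptide control; nearly all actives have a fitted effect of over 45% in size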
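AMA1 (3D7) with his tag at 25 nM final met compounds first, then biotinylated RON2 peptide at 25 nM; detection used donor plus acceptor beads, 10 µg/mL apiece, read by AlphaScreen after 30 min at room temperature.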
Pf growth 48h: P. falciparum growth inhibition at 48 hours (one generation); Potency, µM (series often up to 28.7 µM), without a hit: top-dose activity change, negative = inhibition, hits mostly inhibitors; P. falciparum luciferase growth in erythrocytes, 48 h; 310,000 compounds, 5.9% hits
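Here the parasites carry a stable luciferase gene and grow inside erythrocytes in Albumax-based RPMI medium with compound for one erythrocytic cycle. Activity is scored as loss of luminescent signal.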
Pf growth 96h: P. falciparum growth inhibition at 96 hour, primary screen for plastid delayed-death inhibitors | P. falciparum luciferase reporter growth, 96 h | Potency, µM (series often up to 28.7 µM), for inactives: at the top dose activity change, negative = inhibition, hits mostly inhibitors | 320,000 compounds, 6.9% hits
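Infected RBCs, 2% Hct / 0.05% parasitemia final; luciferase-reporter P. falciparum; cpd 96 h, 37 C, 5% CO2; luciferase detection reagent; luminescence.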
Starred values were filed as active, the others as inactive; ? = inconclusive; / = no result shown; [ ] = another dose, or the depositor's remark. This is a sample that favours compounds with a hit; in the whole collection about 11% have one here. Calls follow the shape of the dose curve; as a rule, active = well fitted curve in the direction sought with a large enough effect; inconclusive = small, poorly fitted or top-dose-only effect, or another doubt; inactive = no such curve, though single readings can be large; an effect the other way counts as inactive or inconclusive. Unless noted, % is scaled to controls: 0 for no effect and ±100 for the full control effect; potency is read from the fitted curve at half-maximal effect.

SMILES	HCV inh	AMA1 RON2 block	Pf growth 48h	Pf growth 96h
O=c1c2c(nc3n1CCS3)c1cc(F)ccc1n2Cc1cc(=O)n2cc(Cl)ccc2n1	-22%	-15%	?	1.9µM*
Cc1cccc(N=Nc2cnc(N)s2)c1	-27%	-18%	184%	96%
O=C(Nc1cc(S(=O)(=O)N2CCOCC2)ccc1N1CCOCC1)c1cccc(Cl)c1	/	-1%	/	/
O=C(CSc1nc2ccccc2o1)N1c2ccccc2Sc2ccc(C(F)(F)F)cc21	?	-4%	13µM*	?
Cc1cc(NC(=O)COc2coc(CN3CCN(c4ccccc4)CC3)cc2=O)no1	23%	-7%	?	?
Cc1ccccc1NC(=O)c1ccc(Cl)c(NC(=O)c2ccncc2)c1	3%	14%	12%	?
O=C1CCCc2cc(S(=O)(=O)N3CCC(C(=O)NCc4ccccc4)CC3)ccc2N1	4%	5%	?	19%
CCCCNC(=O)c1onc(CSc2ccccc2)c1C(=O)NCCCC	-29%	15%	?	12µM*
COc1ccccc1N=C1SC(C(=O)Nc2ccc(F)cc2)CC(=O)N1C (stereo not given)	9%	-8%	10µM*	?
CC1Cc2ccccc2N1C(=O)CSc1nnc2c(n1)[nH]c1ccc(F)cc12 (stereo not given)	2%	-20%	1.5µM*	-90%
CN(C)c1nc(SCc2ccc(Cl)cc2)nc2c1CCCC2	?	43%	?	?
Cn1c(=O)c2[nH]c(-c3ccccc3Cl)c(O)c2n(C)c1=O	30%	-10%	4.7µM*	13µM*
COc1cc2ncnc(NCc3cccs3)c2cc1OC	-16%	-1%	?	-24%
COC(=O)C1=C(C)NC2=C(C(=O)CC(c3cccs3)C2)C1c1ccsc1 (stereo not given)	-2%	0%	0%	34%
Cc1cc(C(=O)NNC(=S)NC(C)c2ccccc2)c2ccccc2n1 (stereo not given)	-6%	-10%	-16%	10µM*
COc1ccc(-c2nsc(SCC(=O)NCC3CCCO3)n2)cc1 (stereo not given)	-24%	7%	127%	?
COc1ccc(N2CCN(C(=O)c3cccc(NC(=O)c4ccco4)c3)CC2)cc1	1%	-14%	-10%	98%
CCOC(=O)C1CN(S(=O)(=O)c2ccc(C)cc2)c2ccccc2O1 (stereo not given)	26%	15%	-19%	-10%
C/C(=N\Nc1nc(Cl)c(Cl)cc1Cl)c1ccc(S(=O)(=O)NCc2ccco2)cc1	6.3µM*	42%	7%	-26%
O=C(NNc1nc(-c2ccc(Cl)cc2)cs1)c1ccco1	-23%	54%	12µM*	?
CN(Cc1ccccc1)C(=O)COC(=O)c1cc(NS(=O)(=O)c2cccs2)ccc1O	10µM*	-5%	25%	?
CCN(CC)C(=O)c1[nH]cnc1C(=O)NC1CCN(C(=O)OC(C)(C)C)CC1	?	-1%	?	36%
O=C(CSc1nnc2c(n1)[nH]c1ccccc12)OCc1ccccc1	22%	1%	15µM*	?
CCOC(=O)c1ccc(NC(=O)c2nc[nH]c2C(=O)NCCCCNC(=O)c2[nH]cnc2C(=O)Nc2ccc(C(=O)OCC)cc2)cc1	0%	88%	?	1.5µM*
CCCCN(CC)CCCNC(=O)c1cc2c(=O)n(CC)c3ccccc3c2s1	25µM*	-7%	-21%[0.00184 µM]	-2%
SMILES	HCV inh	AMA1 RON2 block	Pf growth 48h	Pf growth 96h
CCCn1c(SCC(=O)Nc2cccc(NC(C)=O)c2)nnc1C(C)C	13%	4%	11%	4.1µM*
CC(C)(C)c1ccccc1OCCCCCn1ccnc1	?	?	12µM*	5.9µM*
O=C(O)c1cc(-c2cccs2)nn1-c1cccc(Cl)c1	8%	-1%	13%	42%
CC1CCC(C(C)C)C(OCC(O)CNC(C)(C)C)C1 (stereo not given)	-8%	0%	?	5.2µM*
CCOC(=O)Cn1cc(Cl)cc(C(=O)Nc2ccccc2)c1=O	?	2%	20%	-1%
Cc1cc2nc(C3CCCN(C(=S)Nc4ccccc4C)C3)[nH]c2cc1C (stereo not given)	10µM*	-5%	24%	28%
CCN(CC)S(=O)(=O)c1ccc(N2CCCC2)c(NC(=O)c2ccc(N3CCCC3=O)cc2)c1	?	10%	13µM*	12µM*
COc1cccc2c1C(=O)c1c(O)c3c(c(O)c1C2=O)C[C@@](O)(C(=O)CO)C[C@@H]3O[C@H]1C[C@H](N)[C@@H](O)[C@H](C)O1	?	3%	/	/
COc1ccccc1NC(=O)Cn1c(CN2CCCCC2)nc2ccccc2c1=O	-3%	4%	-25%	65%
CCOC(=O)COc1c(Cl)cc(C2NC(=S)NC(c3ccccc3)=C2C(C)=O)cc1OCC (stereo not given)	-19%	-3%	?	?
COc1cc(C(O)c2nc(-c3ccccc3)cs2)ccc1F (stereo not given)	/	3%	/	/
CCc1ccc(N(C)S(=O)(=O)c2ccc3[nH]cc(C(=O)NCCN4CCOCC4)c(=O)c3c2)cc1	-23%	12%	/	?
CCN(CC)CCNC1=NCCn2c1cc1cc(OC)ccc12	6.3µM*	-11%	/	?
COc1ccc(N/N=C/c2c(C(=O)O)ccc3ccccc23)cc1	?	88%	2.6µM*	7.4µM*
CCc1nc(SCc2ccccc2C)n[nH]1	7%	2%	-18%	6.6µM*
N#Cc1c(N)nc(Sc2ccc(Cl)cc2)c(C#N)c1-c1ccccc1Cl	11µM*	-21%	?	7.4µM*
Cc1c(/C=N\NC(=O)C2COc3ccc(C(C)(C)C)cc3O2)c2ccccc2n1C (stereo not given)	?	-23%	?	?
COc1ccc(C2(CNC(=O)c3cccc([N+](=O)[O-])c3)CCCCC2)cc1OC	-9%	-7%	?	5.9µM*
CCOC(=O)c1c(NC(=O)C2=C(C)NC(=S)NC2c2ccc(F)cc2F)sc(C)c1C (stereo not given)	?	17%	-4%	-63%
COc1cc(CN2C(=S)NC(C)(C)CC2(C)O)cc(OC)c1 (stereo not given)	10%	3%	11%	22%
CCOC(=O)N1CCc2c(sc(N)c2C#N)C1	7%	0%	25%	7%
